Laboratory results as given in PubChem BioAssay AID1117361 (Southern Research Institute, 2015).
Hit rate of the full screen: of about 3,600 compounds, about 900 (25%) were called active. No rule for the calls is given here. The list is a sample of the results. Measured potencies and affinities stand elsewhere.

biological target: Protein Tat (Human immunodeficiency virus type 1 group M subtype B (isolate HXB2)) (UniProt P04608); assay: HIV-1 Tat–TAR interaction blockers – biochemical, fluorescence polarization, FAM-labeled TAR RNA, counter-screen for Vif-APOBEC3G degradation inhibitor project, dose response (AID 1117361); conditions: Tat-TAR RNA binding; series mostly up to 100 µM

Row | Compound | outcome
1 | CCc1ccc(N2C(=O)Cc3c2nc(N)c(C#N)c3N)cc1 | inactive
2 | CCOC(=O)Cn1nc(-c2ccccc2)c2cnc3ccc(C)cc3c21 | inactive
3 | O=C1CC(c2c(F)cccc2Cl)C2=C(COC2=O)N1 (stereo unspecified) | inactive
4 | COc1cccc(CC(=O)N2CCCC(CO)(Cc3ccc(F)cc3F)C2)c1 (stereo unspecified) | inactive
5 | Cc1ccc(C(=O)COC(=O)CNC(=O)C(c2ccccc2)c2ccccc2)cc1[N+](=O)[O-] | inactive
6 | O=c1c2c(-c3ccco3)csc2nc(SCc2cn3cccnc3n2)n1-c1ccccc1 | inactive
7 | C=CCn1c(SCC(=O)c2c(N)n(C)c(=O)n(C)c2=O)nnc1-c1ccccc1F | inactive
8 | N#CCOC(=O)c1sccc1-n1cccc1 | inactive
9 | O=C(CSc1nnc(-c2ccc(F)cc2)o1)Nc1ccc(S(=O)(=O)N2CCCC2)cc1 | inactive
10 | Cc1nnc(NC(=O)c2ccc(C)c(S(=O)(=O)N3CCOCC3)c2)s1 | inactive
11 | Cc1ccc(C(=O)Nc2cccc(C(=O)O)c2)cc1S(=O)(=O)N1CCOCC1 | inactive
12 | N#CC(=C1SC=CS1)c1nc(-c2ccccc2)cs1 | inactive
13 | CCOC(=O)C1CCN(Cc2cnc(Oc3ccc(OC)cc3)s2)CC1 | inactive
14 | CCOC(=O)C1CCN(c2ncnc3cc(OC)c(OC)cc23)CC1 | inactive
15 | CCOC(=O)CSc1nnc(-c2ccco2)n1C | inactive
16 | CSc1ncccc1C(=O)OCC(=O)N1CCOCC1 | inactive
17 | CCN(CC)c1ccc(N=Cc2ccc(N(CC)CC)cc2O)cc1 | inactive
18 | CCOC(=O)C1C(=O)CC(C)(O)C(C(=O)OCC)C1c1cc(Br)ccc1OC (stereo unspecified) | inactive
19 | O=C(CSc1nnc(-c2cccnc2)n1Cc1ccco1)c1ccc(Br)cc1 | inactive
20 | COc1cccc(-c2nn3c(-c4ccccn4)nnc3s2)c1 | inactive
21 | N#Cc1ccc(CSc2nnc(Cc3cccs3)n2Cc2ccco2)cc1 | inactive
22 | O=C(CCCCn1c(=O)[nH]c2ccsc2c1=O)NCc1cccnc1 | inactive
23 | COC(=O)c1cc(=O)nc2sc(-c3ccc(F)cc3)nn12 | inactive
24 | COc1c(OC(C)=O)ccc(/C=C/c2ccc3ccccc3n2)c1[N+](=O)[O-] | inactive

Row | Compound | outcome
25 | COC1=C(OC)C(=O)C(Sc2ccc3ccccc3c2)=CC1=O | inactive
26 | CCNC(=O)NC(=O)COC(=O)CNC(=O)COc1ccccc1 | inactive
27 | CCOC(=O)CNc1nc(-c2ccncc2)nc2ccccc12 | inactive
28 | Cc1ccc(NC(=O)C(=O)c2c(-c3ccccc3)cc3ccccn23)cc1S(=O)(=O)N1CCOCC1 | inactive
29 | O=C(C1CC(c2ccccc2O)=NO1)N1CCCCC1 (stereo unspecified) | inactive
30 | Oc1ccc(/C=N/N2CCCCC2)c(O)c1 | inactive
31 | Cc1ccc(NC2=NCCCCC2)cc1C | inactive
32 | Cc1ccc(C(C[N+](=O)[O-])Sc2ccc(N)cc2)cc1 (stereo unspecified) | inactive
33 | CCCCc1ccc(NC(=O)CC(C)(C)C)cc1 | inactive
34 | COC(=O)c1sccc1NC(=O)CC1C(=O)NCCN1C(=O)Nc1ccccc1 (stereo unspecified) | inactive
35 | COc1ccc(C2SCC(C(=O)NCc3ccc(F)cc3)N2C(C)=O)cc1 (stereo unspecified) | inactive
36 | O=C(NNC(=O)c1cccnc1)Nc1ccc([N+](=O)[O-])cc1 | inactive
37 | O=C(Nc1ccc(F)c(Cl)c1)c1cccnc1 | inactive
38 | Cc1ccc(S(=O)(=O)C2(C(=O)Nc3cccc(F)c3)CC2)cc1 | inactive
39 | CC(C)Cc1cc(C(=O)Nc2cccc(O)c2)no1 | inactive
40 | CN1CCN(C(CNC(=O)c2ccc(Br)o2)c2ccc(F)cc2)CC1 (stereo unspecified) | inactive
41 | CCOc1ccc(C2c3c(oc4ccccc4c3=O)C(=O)N2CCCN2CCOCC2)cc1 (stereo unspecified) | inactive
42 | COc1ccc(C(C(C(=O)c2cccs2)N2CCOCC2)N2CCOCC2)cc1OC (stereo unspecified) | inactive
43 | CN(C(=O)c1ccc(OC2CCN(S(=O)(=O)N(C)C)CC2)cc1)C1CCCCC1 | inactive
44 | COc1ccc(NC(=O)Cc2ccc(Cl)cc2)cc1NC(=O)c1ccco1 | inactive
45 | CC(=O)c1cccc(NC(=O)NCCS(C)=O)c1 (stereo unspecified) | inactive
46 | COc1ccc(N2CCN(CCNC(=O)Nc3ccc(Cl)cc3)CC2)cc1 | inactive
47 | Cc1ccc(NC(=O)Nc2ccc3c(c2)nc(C)n3C)cc1 | inactive
48 | O=C(Nc1ccccc1)NC1CCN(CCCN2C(=O)c3ccccc3C2=O)CC1 | inactive

Row | Compound | outcome
49 | Cc1cc2nc(C)n(CCCNC(=O)Nc3ccc(F)cc3)c2cc1C | inactive
50 | Cc1cccc2nc(C(=O)Nc3cccc(C(=O)NC4CC4)c3)cn12 | inactive
51 | Cc1ccc(NCc2nnc(SCC(=O)N(Cc3ccccc3)C(C)(C)C)o2)c(C)c1 | inactive
52 | CNC(=O)C(=O)N/N=C/c1cccnc1 | inactive
53 | O=C(CN(C(=O)c1cc2c(s1)CCC2)C1CCCC1)NCc1cccs1 | inactive
54 | CCCc1nc2ccccc2c(=O)n1NC(=O)c1c(O)c2cccc3c2n(c1=O)CCC3 | inactive
55 | COC(=O)Cc1cc(=O)[nH]c(/N=C(\N)Nc2ccc(C)cc2)n1 | inactive
56 | O=C(N/N=C\c1ccc(Cl)cc1)C1=NOC2COC3(CCN(c4ccc([N+](=O)[O-])cc4)CC3)OCC12 (stereo unspecified) | inactive
57 | CCC(C)N1CC23C=CC(O2)C(C(=O)OC)C3C1=O (stereo unspecified) | inactive
58 | COCC(=O)Nc1sc2c(c1C(=O)OC)C(C(=O)OC)CC2 (stereo unspecified) | inactive
59 | CCOC(=O)c1c2c(n(Cc3ccccc3)c1C)C(=O)C(=O)c1ccccc1-2 | inactive
60 | CCOC(=O)C1=C(Cc2ccc(Cl)cc2)C(=O)c2ccccc2C1=O | inactive
61 | O=C(Nc1ccccc1N1CCCCC1)c1ccccc1F | inactive
62 | COc1c(F)c(F)c(C(=O)Nc2ccccc2N2CCN(C(C)=O)CC2)c(F)c1F | inactive
63 | COc1ccc(S(=O)(=O)N(C(C)=O)c2ccc3oc(=O)sc3c2)cc1 | inactive
64 | O=C1C(Cl)=C(Oc2ccccc2)C(=O)c2ccccc21 | inactive
65 | CC(OC(=O)c1cccc(O)c1)C(=O)N(C)Cc1ccccc1 (stereo unspecified) | inactive
66 | CC(=O)Nc1ccc(NC(=O)c2sc3nc4c(c(-c5ccc(C)cc5)c3c2N)CCC4)cc1 | inactive
67 | CSc1ncccc1C(=O)NCc1nnc2ccccn12 | inactive
68 | O=C(Cn1c(NCCO)nc2ccccc21)NCC(F)(F)F | inactive
69 | O=C(CSc1nnc(CN2CCCCC2)n1-c1ccccc1)c1ccc2c(c1)OCO2 | inactive
70 | CC(NC(=O)c1ccco1)C(=O)N1CCc2ccccc2C1 (stereo unspecified) | inactive
71 | O=C(CN(C1CCCCC1)C1CCCCC1)N1CCc2ccccc2C1 | inactive
